By AC50 is commonly meant the concentration giving half of the maximal activity seen.

The nature of assay [1]: ACEA_AR_agonist_AUC_viability: ACEA Biosciences xCELLigence Real-Time Cell Analysis on Androgen Receptor Agonism for Viability (AID 2283775).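 On AC50: viability read 80 hours after compound addition.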 In short, it runs like this:
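22Rv1 cells; impedance growth kinetics; 8-pt 1:4 dilutions from 100 uM top final, ≤0.5% DMSO; n = 2; 80 h read; AUC viability, loss-of-signal vs DMSO.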

Assay [2] can be described thus: ACEA_AR_antagonist_AUC_viability: ACEA Biosciences xCELLigence Real-Time Cell Analysis on Androgen Receptor Antagonism for Viability (AID 2283776).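 Further: 22Rv1 human prostate cancer cells growing on impedance electrode plates; hits lower the growth signal relative to DMSO meaning cytotoxicity.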 In short, it runs like this: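 Impedance read-out (RT-CES): area under growth curve at 80 h post-dose, loss of signal scored vs DMSO baseline. 22Rv1 cells; 8-pt 1:4 series, top 100 uM final, ≤0.5% DMSO; biological duplicate.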

The nature of assay [3]: ACEA_ER_AUC_viability: ACEA Biosciences xCELLigence Real-Time Cell Analysis on Estrogen Receptor Agonism for Viability (AID 2283782).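 Further: hit means loss of impedance signal meaning reduced cell growth or viability.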 In short, it runs like this: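 Read-out: real-time electrical impedance (RT-CES) area under curve, loss of signal taken as reduced viability, normalized to DMSO baseline. T-47D cells, charcoal-stripped serum medium, compounds up to 100 uM final, continuous exposure, 80 h.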

Assay [4] concerns the target AR (gene 367) (UniProt P10275). In words: ACEA_AR_agonist_80hr: ACEA Biosciences xCELLigence Real-Time Cell Analysis on Androgen Receptor Agonism for Proliferation (AID 2283783).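 Further: hits increase impedance growth signal above DMSO baseline.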 In short, it runs like this:
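Impedance (RT-CES) growth signal at 80 h post-dose; 22Rv1 cells, 8-pt 1:4 series, top 100 uM final, DMSO ≤0.5%; duplicate plates; gain-of-signal fit relative to DMSO baseline.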

Assay [5] in a line: STM_H9_NormalizedViability: Cytotoxicity Assessment at 120 hours in the Stemina devTOX quickPredict H9 human embryonic stem cell (hESC)-based Assay (AID 2283784). In short, it runs like this:
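Viability endpoint: background-corrected CellTiter-Fluor RFU expressed relative to the 0.1% DMSO mean on each plate. Undifferentiated H9 cells were treated with daily re-dosing and media change, and loss of signal was fitted.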

Assay [6] has as its target AR (gene 367) (UniProt P10275). In words: ACEA_AR_antagonist_80hr: ACEA Biosciences xCELLigence Real-Time Cell Analysis on Androgen Receptor Antagonism for Proliferation (AID 2283787).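 Further: 22Rv1 human prostate cancer cells with growth followed by electrical impedance; hits lower the impedance growth signal relative to DMSO.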 Put shortly: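 Measures real-time proliferation of 22Rv1 prostate cancer cells by electrode impedance at 80 hours after dosing. Test articles ran at eight concentrations (1:4 steps, top 100 uM final) in biological duplicate.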

Each structure is given as a SMILES string. Results filed as inconclusive are left out. Some compounds were tested as several samples or in several runs, with calls that do not always agree. The source made the active and inactive calls. How the source made its calls: active means hit-call score of the fitted dose curve at least 0.9, where 1 is the maximum; inconclusive means response in the unintended direction; inactive means score below 0.9.

Sequence of AR (gene 367) (P10275 whole entry, looked up): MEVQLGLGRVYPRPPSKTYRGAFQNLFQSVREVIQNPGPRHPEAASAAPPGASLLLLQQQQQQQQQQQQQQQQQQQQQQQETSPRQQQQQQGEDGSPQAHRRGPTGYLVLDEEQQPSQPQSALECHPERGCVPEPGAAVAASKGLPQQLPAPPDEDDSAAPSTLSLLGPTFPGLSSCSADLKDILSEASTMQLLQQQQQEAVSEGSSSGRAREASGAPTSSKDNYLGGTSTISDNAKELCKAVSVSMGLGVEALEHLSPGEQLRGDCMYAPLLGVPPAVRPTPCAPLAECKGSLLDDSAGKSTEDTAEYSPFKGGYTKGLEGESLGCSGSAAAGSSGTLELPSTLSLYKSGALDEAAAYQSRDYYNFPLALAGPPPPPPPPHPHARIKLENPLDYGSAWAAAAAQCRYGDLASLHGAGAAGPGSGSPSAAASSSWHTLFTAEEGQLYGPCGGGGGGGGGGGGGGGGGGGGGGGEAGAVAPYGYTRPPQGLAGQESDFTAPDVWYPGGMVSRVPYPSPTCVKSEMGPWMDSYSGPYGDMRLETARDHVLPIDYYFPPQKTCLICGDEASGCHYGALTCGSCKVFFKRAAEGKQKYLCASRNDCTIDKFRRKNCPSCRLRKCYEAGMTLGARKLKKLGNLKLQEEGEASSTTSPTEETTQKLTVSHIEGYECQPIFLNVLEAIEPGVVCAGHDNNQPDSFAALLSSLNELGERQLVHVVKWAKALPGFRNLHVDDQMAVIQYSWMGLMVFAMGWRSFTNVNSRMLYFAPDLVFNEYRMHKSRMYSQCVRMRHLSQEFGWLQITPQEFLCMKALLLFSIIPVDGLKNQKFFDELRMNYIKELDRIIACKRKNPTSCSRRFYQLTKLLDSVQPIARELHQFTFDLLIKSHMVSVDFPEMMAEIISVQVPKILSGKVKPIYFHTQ

For `COc1ccc(OC)cc1`, in assay [1], the compound was called inactive.
Consider `CCCCOCCOCCO`, for which the outcome in assay [1] and in assay [2] was inactive.
On to `O=Cc1ccccc1O`, for which the call in assay [1] and in assay [2] was inactive.
Take `OCC=Cc1ccccc1`: the call in assay [1] and in assay [2] was inactive.
With `C=CC(C)CCCC(C)(C)O` (stereo not drawn), the call in assay [1] was inactive.
The same measure, in the same setting: under `CCC(C)COC(=O)CC(C)C` (stereo not drawn) stands “inactive”.
Regarding `CCNC(=S)NCC`, the call in assay [1] and in assay [2] was inactive.
As to `CC1=CCC(C(C)C)=CC1`, the outcome in assay [1] was inactive.
Take `O=C1OC2(c3ccc(O)cc3Oc3cc(O)ccc32)c2ccccc21`: the compound was classed as inactive in assay [1] and in assay [2].
For `CCCc1ccc(N)cc1`, the compound was called inactive in assay [1], in assay [2] and in assay [3].
Consider `C=C(C)C(N)=O`, for which the call in assay [1] and in assay [2] was inactive.
Consider `NCCN1CCNCC1`, for which, in assay [1], the compound was classed as inactive.
As for `Cc1cccc(O)c1`, the result in assay [1] and in assay [2] was inactive.
Consider `CC(C)N(c1ccccc1)C(C)C`, for which the compound was classed as inactive in assay [1] and in assay [2].
`C[C@]12CC[C@@H]3c4ccc(O)cc4CC[C@H]3[C@@H]1CC[C@@H]2O`: in assay [1], the AC50 is 0.05 µM (active) and the result was inactive. Also, in assay [2], the AC50 is 85.9 µM (active) and the outcome was inactive.
In the case of `CCCc1ccc(O)cc1`, the compound was classed as inactive in assay [1] and in assay [2].
With `O=c1cc(-c2ccc(O)cc2)oc2cc(O)cc(O)c12`, the AC50 in assay [1] is 12.7 µM (active); in assay [2], 6.43 µM (active).
Take `CCCCCCCCCO`: the compound was called inactive in assay [1].
The same measure, in the same setting: to `NC(=O)c1cccnc1` belongs “inactive”.
As for `c1coc(CNc2ncnc3nc[nH]c23)c1`, the compound was called inactive in assay [1] and in assay [2].
In the case of `[Na+]`, the outcome in assay [1] and in assay [2] was inactive.
With `CC(C)(C)c1ccc(S)cc1`, in assay [1], the result was inactive.
`CC(C)(CO)CO`: the call in assay [4] was inactive.
Consider `COC(=O)c1ccc(C(=O)OC)cc1`, for which the result in assay [5] was inactive.
Regarding `CCCCOCCOCCOCCO`, the result in assay [5] was inactive.
With `CCC(C)(C)C1CCC(=O)CC1`, the result in assay [4] and in assay [6] was inactive.
For `CC1COC(=O)O1` (stereo not drawn), the outcome in assay [4] and in assay [6] was inactive.
For `O=C(O)c1ccccc1O`, in assay [5], the AC50 was 7090 µM (active).
As for `CC(=O)N(C)C`, in assay [6], the compound was classed as inactive.

These data come from PubChem BioAssay (EPA / NIEHS).
